The supplement of paper PMC6555819

Key:
Assay in all cases: PBM binding z-score (relative to random genomic background probes); higher = stronger binding; sequences stand for … in GC…GCGATTGACAGCGTAGAATGAAGG
[1] = system: FXR:RXRa (NR concentration 270 nM, RXRa partner concentration 90 nM)
In short: (§1)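 Antibodies against each partner of ligand-free nuclear receptor dimers (one per run) detected binding on custom Agilent 4×180K protein-binding microarrays after 1 h incubation. The double-stranded probes had 34-nt variable regions carrying direct-repeat seeds, single-nucleotide variants, half-site ablations and random human genomic background sequences. Binding z-scores, from regression-normalized fluorescence, use the random background probes as reference.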

[2] = system: LXRa:RXRa (NR concentration 270 nM, RXRa partner concentration 90 nM)
In short: as §1

[3] = system: LXRa homodimer (NR concentration 270 nM)
In short: as §1

[4] = system: LXRb:RXRa (NR concentration 270 nM, RXRa partner concentration 90 nM)
In short: as §1

[5] = system: LXRb homodimer (NR concentration 270 nM)
In short: as §1

[6] = system: PPARa:RXRa (NR concentration 270 nM, RXRa partner concentration 90 nM)
In short: as §1

[7] = system: PPARg:RXRa (NR concentration 180 nM, RXRa partner concentration 90 nM)
In short: as §1

[8] = system: PPARg:RXRa 270nM:90nM, anti-RXR (NR concentration 270 nM, RXRa partner concentration 90 nM)
In short: as §1

[9] = system: PPARg:RXRa 30nM:10nM, anti-RXR (NR concentration 30 nM, RXRa partner concentration 10 nM)
In short: as §1

[10] = system: PPARg:RXRa 90nM:30nM, anti-RXR (NR concentration 90 nM, RXRa partner concentration 30 nM)
In short: as §1

Sequence	PBM binding z-score [1]	PBM binding z-score [2]	PBM binding z-score [3]	PBM binding z-score [4]	PBM binding z-score [5]	PBM binding z-score [6]	PBM binding z-score [7]	PBM binding z-score [8]	PBM binding z-score [9]	PBM binding z-score [10]
CAAACTAGGTCAAGAGGTCAAAGACCGCTTCCCG	7	6.25	5.13	5.46	1.47	6.65	10.1	8.53	7.38	8.62
CGTCCAAGGTAAAGGTCAGTGAAAGAGACTCGAA	3.41	3.38	0.618	3.01	-0.119	4.54	5.24	6.05	3.76	5.72
ATATCTAGGTAAAGTTCAGTGAAAGATCGATAGA	1.18	1.84	1.43	1.36	0.639	3.42	5.08	5.21	2.95	4.9
CCGACTGGGCCAAAGGTTACCATACTCAGTACGA	1.06	1.26	0.13	2	-0.974	5.39	10.7	9.42	9.58	10.6
TCGAGTAGGTTAGGGGCATTCATAATGGCGTCGA	0.0373	0.369	0.0659	0.931	-0.211	1.4	1.06	2.19	1.35	1.98
CATACAGGGTCAGCTAGGTCAGAGTAGGGACGGC	5.34	3.88	0.985	3.24	0.645	4.72	4.42	3.93	0.846	2.42
TCGAGTAGGTTAGTCGGGGCTTTCAGCCAACATA	-0.154	-0.116	-0.783	-0.0101	-1.08	0.158	-0.922	0.148	0.909	0.595
CCTAATGGGCCATCAGGTCATTGATATCAACGTT	1.58	1.34	1.1	1.48	0.197	2.33	1.5	2.54	0.609	1.98
CCTAGTAGTTGACCATAAGGGCAACCGAAGCTCG	0.577	0.379	0.118	0.228	0.0472	0.369	0.269	0.285	-0.556	0.0396
AGAATGAGGTTAAGATCAGGGAGACAGAATACAT	2.07	1.66	0.293	1.69	-0.0325	3.31	2.15	2.29	0.947	1.62
GCTATTATTTGAAAGGGCAACCGAATGATTCTCG	0.306	0.97	1.37	0.925	0.441	1.08	0.626	1.41	0.637	0.844
ACAGACAGGTGATGAAGGTAACTAAGGCTATCAT	-0.0463	-0.218	-0.177	0.0824	-0.634	0.196	0.606	0.00614	0.045	0.0556
CCAGACAGGTGAGAAGGTAACTCCGCCTCGATTA	-0.167	-0.237	0.189	-0.163	-0.188	0.436	0.351	0.504	-0.516	0.193
CCTACTGGGCCATGGTCATTGATCAGTCAAAGCA	0.0298	-0.313	-0.591	-0.226	-1.02	0.969	1.05	1.3	-0.281	0.872
CCAGACAGGTGATAGGTAACTCAGTCTGGTACGC	-0.225	-0.0796	-0.151	-0.0572	-0.589	0.765	1.82	2.56	0.858	1.92
ATACCAAGGTGATCGTGAGGTCTTTGATACTAAC	0.467	0.136	0.00658	0.0706	-0.603	0.646	0.322	0.105	-0.238	-0.296
TTACCAAGGTGAGATGAGGTCGTTGATCCAACTC	1.78	1.68	-0.0824	1.1	-0.44	2.03	0.772	1.32	0.775	1.01
GTACCAAGGTGAATGGGTCGTTGATGAGTAGGCG	0.456	0.288	-0.238	0.0453	-0.983	1.71	1.26	1.19	0.195	0.732
ATATGTACGTTATCGGGTCATTCAGTTTGCGCAT	2.05	2.01	1.02	2.32	1.03	2.67	1.3	1.35	0.0555	0.972

Sequence	PBM binding z-score [1]	PBM binding z-score [2]	PBM binding z-score [3]	PBM binding z-score [4]	PBM binding z-score [5]	PBM binding z-score [6]	PBM binding z-score [7]	PBM binding z-score [8]	PBM binding z-score [9]	PBM binding z-score [10]
TCATATAGGTAAAGGTGCAAGTCGAACGATATGA	0.551	0.493	-0.176	0.57	-0.374	2.77	4.36	5.55	4.82	5.79
CGAACTAGGTCTAGGACAGTGAATCTCCGCACGC	-0.409	-0.606	-0.429	-1.12	-0.723	-0.176	0.461	-0.367	-0.539	-0.377
TCTTGTAGATCAACAGGAGGTTAAGATAGATCGA	0.606	1.82	0.251	0.87	-0.281	1.34	0.413	1.07	2.4	1.53
CGGAGTAGGTTATGGGGCATTCAGGCAACGGTGA	0.339	0.3	0.0885	0.718	-0.187	2.92	4.95	5.93	5.09	6.03
GGAACGAGGGCATTCGAGTTGATACCATGGCGAT	0.529	1.7	-0.438	0.458	-0.357	1.44	1.06	0.855	-0.156	0.405
TAGCCTAGGTCATTCAGGGTCCAGTATAGAAAGC	4.67	4.27	0.918	3.01	0.48	3.74	1.99	2.11	0.487	1.23
GCTGCAAGGTCAGGTTGGTCAGCTAACGGGTACG	4.43	2.88	0.0795	2.36	0.0855	3.65	1.36	2.37	0.236	1.42
GGAACGAGGGCATTCGAGTTGAGAGCATGGCGAT	1.64	1.88	-0.277	0.172	-0.777	1.5	0.715	1.11	-0.289	0.498
ACTATTAGTTGAGACGAGGGCAACGGATAGGTTG	0.259	0.127	-0.147	0.0625	0.209	0.0596	0.652	-0.1	-0.0194	-0.207
AGCGAAAGGTCGACGAGGTGAGTATACACCGTTT	4.18	2.97	-0.376	2.37	-0.286	4.3	3.21	3.62	0.842	2.31
AGAATGAGGTTATTACGATCAGGGAATTGCGGTC	2.01	1.7	0.373	1.49	0.0914	2.66	1.55	1.88	0.584	1.11
ACTTACGGGTCAACTAGGTTATAGCACGCGTATA	6.74	4.89	0.702	4.49	0.758	5.8	6.09	5.5	2.25	4.51
GAGACAGGGTCAAGGCCAGAGTACGCGTATTGAT	6.57	3.62	-0.408	3.43	-0.789	5.24	4.71	4.73	1.4	3.22
CCGACTGGGGCATCAGGTTACCATAAGCCAGCCC	-0.188	0.277	-0.351	-0.136	-1.31	0.743	1.33	1.59	-0.0759	1.03
CCTTACGGGTCACGAGGTTATATCACGACGAGCG	7.05	4.73	0.668	4.12	-0.0743	6.05	7.17	6.76	3.62	5.46
CAAACTAGGTGAAGGTCAAAGTCGGTTTGTGCCA	4.11	4.11	2.31	3.48	0.412	5.38	7.65	6.92	5.05	6.44
TCAGCCAGGTGAAGGTAACTCAGGTACGCAGTCG	0.00852	1.19	-0.431	0.138	-1.48	0.696	0.4	1.32	2.09	1.5
TAGGCTAGGTCAGATCGGGCCAGTATACGCTATA	1.84	0.947	-0.397	0.688	-0.542	1.42	0.684	0.646	-0.0664	0.434
